From PubChem BioAssay
These entries were drawn from the full list.
aSyn UTR act: Activators via SNCA 5'UTR binding, MLPCN. alpha-synuclein 5'UTR reporter, activators screen. activity score, % (tested at 7.5 µM), hits read low. actives 7.1% (n = 300,000). AID 1814; in the data active = activity score below about -60%
* hit, by the source's call.

`Cn1c(=O)n(C)c2cc(NC(=O)CCl)ccc21` gave aSyn UTR act -180.0*.
For COc1ccc(Nc2ncnc3ccccc23)cc1 the results were aSyn UTR act -152.0*.
For COc1ccc(C2C(C(=O)c3cccs3)=C(O)C(=O)N2c2nncs2)cc1 (stereo not drawn) the results were aSyn UTR act -108.0*.
For CNc1c(N)c(=O)oc2ccccc12 the results were aSyn UTR act -74.2*.
For COc1ccccc1N1CCN(/N=C/c2cc(Br)ccc2F)CC1 the results were aSyn UTR act -92.6*.
For COc1ccc(/C=C/C(=O)c2ccc(NC(=O)c3cccs3)cc2)cc1OC the results were aSyn UTR act -93.6*.
Screening O=C(Nc1nc(-c2ccc(F)cc2)cs1)C1CCCO1 (stereo not drawn) returned aSyn UTR act -97.5*.
Screening O=C(COc1ccc(Cl)cc1Cl)NC(=O)N1CCCCC1 returned aSyn UTR act -120.6*.
`Cc1ccc(C(=O)NCCc2cccs2)cc1` gave aSyn UTR act 73.2.
For COC(=O)c1sc(NC(=O)c2cc3c(s2)CCCC3)nc1C the results were aSyn UTR act -204.4*.
COC(=O)c1ccc(COC(=O)CNC(=O)c2ccc(-c3ccccc3)cc2)cc1 was read as aSyn UTR act -87.2*.
For Cc1ccc(-n2nc3c(n2)/C(=N/O)CC/C3=N\O)cc1 the results were aSyn UTR act -89.1*.
CC(C)(C)c1ccc(OCCCC(=O)N2CCOCC2)cc1 was read as aSyn UTR act -104.0*.
For O=C(NCCSCc1ccco1)Nc1cccc(Cl)c1 the results were aSyn UTR act -125.6*.
For CN(C)c1ccc(/C=N\NC(=O)c2cccc3cc[nH]c23)cc1 the results were aSyn UTR act -69.4*.
`Cc1oc(C(C)(C)C)cc1C(=O)Nc1ccc(C(=O)O)cc1` gave aSyn UTR act -92.6*.
For Cc1ccc2nc(-c3cccc(NC(=O)c4ccc5c(c4)OCCO5)c3)oc2c1 the results were aSyn UTR act -86.6*.
Screening Cc1ccc(NC(=O)Nc2cc(C)on2)cc1 returned aSyn UTR act -142.8*.
`CCOC(=O)c1sc(-c2ccc(F)cc2)cc1N` gave aSyn UTR act -142.5*.
Screening O=C(NCCCN1CCOCC1)c1cc(-c2ccccc2)on1 returned aSyn UTR act -113.4*.
For CC(=O)COc1ccc2c3c(c(=O)oc2c1C)CCCCC3 the results were aSyn UTR act -120.2*.
`C=CCn1c(SCC(=O)Nc2ccc(-c3nc4ccc(C)cc4s3)cc2)nnc1-c1ccncc1` gave aSyn UTR act -98.9*.
`CCc1ccccc1NC(=O)Nc1ccc2c(c1)OCO2` gave aSyn UTR act -78.6*.
Screening CCc1ccc(OCC(=O)O/N=C(\N)c2ccccn2)cc1 returned aSyn UTR act -91.3*.
COc1ccc(OC)c(Cc2nnc(CCC(=O)N3CCCCC3c3nccs3)o2)c1 (stereo not drawn) was read as aSyn UTR act -115.9*.
Cc1ccnc(S(=O)(=O)Cc2ccc([N+](=O)[O-])cc2)n1 was read as aSyn UTR act -69.6*.
For O=C(CSc1nnc(-c2ccc(F)cc2)o1)N1CCCC1 the results were aSyn UTR act -113.8*.
For Fc1ccc2nc(N3CCCC3)sc2c1 the results were aSyn UTR act -199.8*.
For CCOC(=O)C1CCCN(C(=O)c2cc3cc4ccc(OC)cc4nc3o2)C1 (stereo not drawn) the results were aSyn UTR act -100.7*.
For CC(C)(C)c1ccc(CSc2nc(N)cc(=O)[nH]2)cc1 the results were aSyn UTR act -79.3*.
Screening Cc1cnc(NC(=O)c2ccc(-c3nc4ccccc4s3)o2)s1 returned aSyn UTR act -83.7*.
For Cc1ccccc1OCc1nc2ccccc2n1C the results were aSyn UTR act -169.8*.
`CC1CCCC(C)N1C(=O)CSc1nnc(-c2cccs2)o1` (stereo not drawn) gave aSyn UTR act -81.9*.
`Cc1oc(-c2ccc(-c3ccccc3)cc2)nc1CN(C)C1CCOC1` (stereo not drawn) gave aSyn UTR act -113.4*.
CC1CCC(NC(=O)Nc2cccs2)CC1 (stereo not drawn) was read as aSyn UTR act -107.3*.
O=c1c2c3c(sc2nc2n1CCCCC2)CCCCC3 was read as aSyn UTR act -152.5*.
Screening O=[N+]([O-])c1ccc(N=Nc2c(O)[nH]c3ccc(F)cc23)cc1 returned aSyn UTR act -82.0*.
COc1cccc(NC(=O)c2ccc(C(=O)c3ccccc3)o2)c1 was read as aSyn UTR act -147.3*.
Cc1ccn2c(C(=O)CSc3ccccc3)c(C)nc2c1 was read as aSyn UTR act -64.7*.
Screening CCOC(=O)C1CCCCN1C(=O)CCc1c(C)nc2cc(-c3ccccc3)nn2c1C (stereo not drawn) returned aSyn UTR act 75.9.
`Nc1c(C(=O)Nc2ccccc2)sc2ncc([N+](=O)[O-])cc12` gave aSyn UTR act -63.2*.
O=C(Nc1cccc(Cl)c1)NC1CCCCC1 was read as aSyn UTR act -120.6*.
`Cc1nnc(SCC(=O)NC(=O)Nc2ccc3c(c2)OCCO3)n1N` gave aSyn UTR act -113.8*.
COc1ccccc1-c1noc(-c2cccnc2)n1 was read as aSyn UTR act -112.3*.
For c1cc2cc(-c3c(-c4ccc5c(c4)OCO5)noc3-c3ccsc3)ccc2[nH]1 the results were aSyn UTR act -80.6*.
Screening COc1cc(/C=C(\C#N)c2nc3ccccc3[nH]2)cc(OC)c1O returned aSyn UTR act -99.3*.
For Cc1cccc(CSc2nnc(-c3ccco3)o2)c1 the results were aSyn UTR act -64.2*.
`CN(C)CCCNC(=S)NCC(c1ccc(Cl)cc1Cl)c1c[nH]c2ccccc12` (stereo not drawn) gave aSyn UTR act 110.6.
C/C(=C\C(=O)c1ccccc1)Nc1ccc(O)cc1 was read as aSyn UTR act -102.2*.
For CCOc1ccc(NC(=S)Nc2cc(OC)c(Cl)cc2OC)cc1 the results were aSyn UTR act -89.9*.
For Cc1nc(NC(=O)c2ccc(Br)s2)sc1C(=O)N(C)C the results were aSyn UTR act -121.9*.
COCCCNC(=O)/C=C/c1ccc(Cl)cc1Cl was read as aSyn UTR act -84.6*.
Screening COc1cccc(NC(=O)c2nn(C)cc2Br)c1 returned aSyn UTR act -105.2*.
Screening CCO[C@@H]1OC(C(=O)NCc2nc3ccccc3[nH]2)=C[C@H](C(C)(C)C)[C@H]1CCCO returned aSyn UTR act 85.2.
For Cc1ccc(OCC(=O)O/N=C(\N)c2ccccn2)cc1C the results were aSyn UTR act -98.9*.
CC(C)c1ccc(NC(=S)NNC(=O)c2cccs2)cc1 was read as aSyn UTR act -95.3*.
`Cn1c(O)c(N=Nc2nc(-c3ccccc3)cs2)c2ccccc21` gave aSyn UTR act -126.2*.
`COc1ccc(S(=O)(=O)NCc2ccccn2)cc1NC(=O)c1ccccc1` gave aSyn UTR act -62.3*.
Screening O=C(CCc1ccncc1)NC1CCCc2c1cnn2-c1cc(F)cc(F)c1 (stereo not drawn) returned aSyn UTR act 78.7.
For COc1cc(/C=C2\CCC/C(=C\c3ccc(O)c(OC)c3)C2=O)ccc1O the results were aSyn UTR act -394.0*.
Screening Cc1cc(-n2c(C)cc(C(=O)CCl)c2C)no1 returned aSyn UTR act 118.8.
For O=C(Oc1ccc2c(c1)OCO2)c1ccc(F)cc1Cl the results were aSyn UTR act -176.2*.
For O=C(/C=C/c1ccc(F)cc1)Nc1nc2ccccc2[nH]1 the results were aSyn UTR act -129.3*.
Cc1cc(N2CCN(c3ccccc3F)CC2)nc2cc(O)ccc12 was read as aSyn UTR act -63.7*.
Clc1ccccc1OCc1nnc(-c2ccccc2Br)o1 was read as aSyn UTR act -172.6*.
`CC(=O)Nc1ccc(Nc2nc(C)c([N+](=O)[O-])c(N(C)c3ccccc3)n2)cc1` gave aSyn UTR act 85.6.
